Experimental data reported in PubChem BioAssay (NCI).
Compounds without any hit were thinned out: in the full panel of roughly 79,000, 15% have a hit. Rule as the data show it: active = growth inhibition above about 70%; inactive = the rest.

Tests used:
[1] = NCI Yeast Anticancer Drug Screen. Data for the rad50 strain (AID 155);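 also: 0% = growth of vehicle-only cultures of the same strain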; conditions: S. cerevisiae rad50 strain growth inhibition; at 50.0 µM; hits give high values
Procedure, shortened: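 Readout: growth inhibition relative to vehicle-treated cultures. Compound exposure was carried out in a genetically defined yeast strain deficient in DNA damage repair.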

[2] = NCI Yeast Anticancer Drug Screen. Data for the mec2-1 strain (AID 157); conditions: S. cerevisiae mec2-1 strain, at 50.0 µM, hits give high values
Procedure, shortened: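 Readout is yeast growth inhibition, normalised to vehicle-treated controls, in the mec2-1 strain exposed to compound.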

[3] = NCI Yeast Anticancer Drug Screen. Data for the sgs1 mgt1 strain (AID 161);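 also: 0% = growth of cultures given vehicle only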; conditions: S. cerevisiae sgs1 mgt1 strain, at 50.0 µM, hits give high values
Procedure, shortened: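 Compounds are added to genetically altered yeast, and growth is compared with cultures given vehicle alone to give percent inhibition.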

[4] = NCI Yeast Anticancer Drug Screen. Data for the cln2 rad14 strain (AID 165);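 also: 0% = growth equal to vehicle treated cultures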; conditions: S. cerevisiae cln2 rad14 strain, at 50.0 µM, hits give high values
Procedure, shortened: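 Relative to vehicle controls, growth inhibition of compound-treated cln2 rad14 yeast was recorded.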

[5] = NCI Yeast Anticancer Drug Screen. Data for the bub3 strain (AID 167); conditions: S. cerevisiae bub3 mutant strain, at 50.0 µM, hits give high values
Procedure, shortened: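 Readout: yeast growth inhibition, expressed relative to vehicle-only wells. The test organism is a mutant strain from a panel with lesions in DNA repair or checkpoint genes.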

[6] = NCI Yeast Anticancer Drug Screen. Data for the mlh1 rad18 strain (AID 175); conditions: S. cerevisiae mlh1 rad18 strain growth inhibition; at 50.0 µM; hits give high values
Procedure, shortened: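 Test agents were incubated with a yeast strain of defined genotype (DNA damage repair defect). Inhibition of growth was derived by comparison with vehicle-exposed cultures.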

Measured: growth inhibition

CN1C2CC(=O)CC1[C@@H]1OC(c3ccccc3)O[C@H]21 (stereo partly specified)
inactive: [1] 6.65% | [2] -3.25% | [3] -15.4% | [4] 27.9% | [5] 17.6% | [6] 19.5%

N#CC1=C(N)NC(=O)C(C(N)=O)C1c1ccccc1Cl (stereo unspecified)
inactive: [1] -16.6% | [2] -13.4% | [3] -12.1% | [4] -11.3% | [5] -11.4% | [6] -12.8%

COc1ccc(NC(=S)NC(=O)c2ccccc2)cc1OC
inactive: [1] 31.8% | [2] 4.15% | [3] 21.9% | [4] 3% | [5] -1.2% | [6] 15.4%

CC(C)CNC(=O)/C=C/c1ccc2c(c1)OCO2
inactive: [1] 13.5% | [2] -19.1% | [3] -1.4% | [4] 3.4% | [5] 6.45% | [6] -15.1%

Cc1ccc(S(=O)(=O)c2scc(-c3ccccc3)c2C)cc1
inactive: [1] -47.2% | [2] -57.8% | [3] -31.1% | [4] -8.7% | [5] -17.9% | [6] -13.2%

COCCN1CC(=O)N2Cc3ccccc3CN2C(=O)C1
inactive: [1] -4.6% | [2] -13.8% | [3] -6.15% | [4] -9.5% | [5] -3% | [6] -6.65%

Cc1cc(C)c(C2[C@H]3C(=O)N(c4ccc(Cc5ccc(N6C(=O)[C@@H]7ON(c8ccccc8)C(c8c(C)cc(C)cc8C)[C@@H]7C6=O)cc5)cc4)C(=O)[C@H]3ON2c2ccccc2)c(C)c1 (stereo partly specified)
inactive: [1] 27.6% | [2] 31.8% | [3] 19.8% | [4] 25.2% | [5] 29.4% | [6] 24.2%

C=CC(C)Cc1ccccc1 (stereo unspecified)
inactive: [1] 2% | [2] 1.05% | [3] 7.85% | [4] 24.1% | [5] 31.5% | [6] 25.2%

C=C1C(OC(=O)/C=C/c2ccccc2)CC(OC(C)=O)C2(C)C1CC1CC(OC(C)=O)C(C)=C(C(OC(C)=O)C2OC(C)=O)C1(C)C (stereo unspecified)
inactive: [1] 38.5% | [2] 6.35% | [3] 14.1% | [4] 21.4% | [5] 25.4% | [6] 24.5%

O=S(=O)(Cc1c(Cl)c(Cl)c(Cl)c(Cl)c1Cl)c1ccc(Cl)cc1
inactive: [1] 1.2% | [2] -0.6% | [3] -1.25% | [4] -17.8% | [5] 2.4% | [6] -2.4%

CCCC(=O)OCC1OC(n2cc(F)c(=O)[nH]c2=O)CC1O (stereo unspecified)
inactive: [1] 14.2% | [2] -4.2% | [3] 5.65% | [4] 9.7% | [5] 6.65% | [6] -27.4%

CC(=O)O[C@H]1CSC[C@@H](OC(C)=O)C1[N+](=O)[O-] (stereo partly specified)
inactive: [1] 37.5% | [2] 25.4% | [3] 17.7% | [4] 43.2% | [5] 18.8% | [6] 47.1%

CCCC/C=C/C1C=CC(CCCCCCCC(=O)OCC)C(C(=O)OCC)C1 (stereo unspecified) (tested in a mixture with another compound)
inactive: [1] 21% | [2] 8.75% | [3] 20% | [4] 17.4% | [5] 2.2% | [6] -13.4%

Cc1ccc(C)c2c(Cl)c3c(C)ccc(C)c3nc12
inactive: [1] -8.45% | [2] -4.65% | [3] 0.3% | [4] -29.4% | [5] -9.8% | [6] 7.25%

Cc1cc(=O)n2c3c(cccc13)CCC2
inactive: [1] 26.3% | [2] -1.5% | [3] -3.15% | [4] 7.15% | [5] 3.9% | [6] 11.9%

CCn1ncc2ccc(N(CO)CO)cc21
inactive: [1] -2.4% | [2] 22.1% | [3] -13.6% | [4] -20.2% | [5] -22.6% | [6] 4.1%

O=C1CN2C(c3ccccc3)=NN(c3ccc([N+](=O)[O-])cc3)C2(c2ccccc2)c2cc(Cl)ccc2N1CC1CC1 (stereo unspecified)
inactive: [1] 25.6% | [2] -10.9% | [3] -7.4% | [4] 20.9% | [5] 11.2% | [6] 23.4%

COC1OC(OC2OC=C3C(=O)OC4CC(C)C2C34)C(O)C(O)C1O (stereo unspecified)
inactive: [1] -17.1% | [2] -34.2% | [3] -18.7% | [4] -14.3% | [5] -33.4% | [6] -29.1%

Nc1ccc(S(=O)(=O)O)cc1Cl
inactive: [1] -12.5% | [2] -12% | [3] -5.25% | [4] -9.9% | [5] -10.4% | [6] -3.5%

CC(=O)OC1CCC2(C)C(C1)CC(OC(C)=O)C1C2CC(OC(C)=O)C2(C)C(C(C)CC=C(c3ccccc3)c3ccccc3)CCC12 (stereo unspecified)
inactive: [1] 0.1% | [2] 11.6% | [3] -4.1% | [4] -13.7% | [5] -39.9% | [6] 8.45%

COc1ccc(O)c(/C=N/NC(N)=S)c1
inactive: [1] 23.8% | [2] -24.8% | [3] -4.45% | [4] -115% | [5] -24.8% | [6] -11.4%

CC(C)NNC(=O)c1ccc(N)cc1
inactive: [1] 16.1% | [2] 6.05% | [3] 4.55% | [4] 6.55% | [5] 4.8% | [6] 6.35%

CC(C)C(NC(=O)C1CSC(C)(C)N1C=O)C(N)=O (stereo unspecified)
inactive: [1] -5.2% | [2] -31.6% | [3] 12.3% | [4] -6.7% | [5] 36.7% | [6] -25.2%

Cn1cnc([N+](=O)[O-])c1Sc1nnc(C(F)(F)F)n1C
inactive: [1] -7.6% | [2] -6.95% | [3] -9.65% | [4] 7.5% | [5] 3.6% | [6] -6.95%

O=C([O-])C[n+]1ccccc1/C=C/c1ccccc1
inactive: [1] -19.2% | [2] 1.8% | [3] -23.1% | [4] -15.2% | [5] -7.75% | [6] -23.9%

O=Cc1cc(O)ccc1[N+](=O)[O-]
inactive: [1] 11.4% | [2] -19.2% | [3] -9.55% | [4] 13.3% | [5] -13.4% | [6] 16.1%

COc1cc(OC)c(NC(=O)ON2C(=O)c3ccccc3C2=O)cc1Cl
inactive: [1] 8.2% | [2] -1.75% | [3] -2.3% | [4] 11.8% | [5] 0.5% | [6] 24.6%

CC(C)(C)n1c(=O)n(-c2ccccc2)n(C(C)(C)C)c1=O
inactive: [1] 45.5% | [2] -11.8% | [3] -28.2% | [4] 3% | [5] -27.7% | [6] -11%

CC(C)CNC(=O)c1ccccc1
inactive: [1] 0.45% | [2] 5.1% | [3] -1.6% | [4] -3.2% | [5] 0.5% | [6] -4.65%

Nc1ccn(CC(=O)c2ccc(Cl)s2)c(=O)n1
inactive: [1] -1% | [2] 10.8% | [3] 6.9% | [4] -5.1% | [5] 2.15% | [6] 6.3%

Cc1ncc2c[n+]([O-])ccn12
inactive: [1] 6.05% | [2] 10.9% | [3] -4% | [4] -1.25% | [5] 17.4% | [6] 7.8%

Nc1ccc(S(=O)(=O)O)c(N)c1
inactive: [1] 10.2% | [2] 9.05% | [3] -3.5% | [4] -0.3% | [5] 13.1% | [6] 3.95%

COC1=CC(=O)C(c2cc(O)c(OC)cc2O)=CC1=O
inactive: [1] -0.15% | [2] 4.45% | [3] -3.65% | [4] -8.65% | [5] 4.5% | [6] 5.2%

CC1C=CC(C(N)C(=O)O)O1 (stereo unspecified)
inactive: [1] -9.9% | [2] -17.6% | [3] -13.1% | [4] -0.7% | [5] -5.35% | [6] -9.85%

NNC(=O)c1ccco1
inactive: [1] 27.2% | [2] -3.85% | [3] -14.3% | [4] 20.8% | [5] -2.1% | [6] 15.8%

CCCCCCCCCCCCNC(=S)N/N=C/c1ccc(OC)cc1
inactive: [1] -19.1% | [2] -10.5% | [3] -16.8% | [4] 13.3% | [5] -8.4% | [6] -28.2%

CN(C)c1ccccc1CCCCCBr
inactive: [1] 8.35% | [2] 5.5% | [3] 5.5% | [4] -37.1% | [5] -6.7% | [6] 3.75%

CC1CC(c2ccccc2)=Nc2ccccc2S1 (stereo unspecified)
inactive: [1] 18.2% | [2] 12.9% | [3] 16.2% | [4] 19.5% | [5] 6.5% | [6] -9.4%

O=C1c2cc([N+](=O)[O-])ccc2-c2c(F)cc(F)cc21
inactive: [1] -58.5% | [2] -8.05% | [3] 9.35% | [4] -50.4% | [5] -2.1% | [6] -10.7%

CCOC(=O)/C(=C\c1ccc(N(C)C)cc1)c1nc2ccccc2[nH]1
inactive: [1] 38% | [2] 21.6% | [3] 47.1% | [4] 13.1% | [5] 40.5% | [6] -2.75%

Cc1ccccc1C(=O)NNC(=O)c1ccc2ccccc2c1
inactive: [1] 7.3% | [2] -9.1% | [3] -3.9% | [4] 9.35% | [5] -13.2% | [6] -9.45%
